Read-out in experiment [1]: Interleukin-8 (IL8), CXCL8 (gene 3576)
Put plainly: BSK_3C_IL8: BioMAP Diversity Plus: 3C Assay for Interleukin-8 (IL8) Biomarker Activity (AID 2283020). The settings on record: primary human endothelial cells (HUVEC); actives raise or lower the signal. Summed up:
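HUVEC, 3C stimulation; 24 h compound exposure; IL-8 read by ELISA; gain or loss of signal fitted relative to DMSO control.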

Read-out in experiment [2]: Monokine induced gamma interferon (MIG), CXCL9 (gene 4283)
Put plainly: BSK_3C_MIG: BioMAP Diversity Plus: 3C Assay for Monokine induced gamma interferon (MIG) Biomarker Activity (AID 2283021). The settings on record: primary human endothelial cells (HUVEC); actives raise or lower the signal. The essentials: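 HUVEC, 3C system; 24 h chemical exposure; MIG by ELISA; bidirectional fit vs DMSO baseline.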

Experiment [3] addresses human Vitamin D Receptor (VDR), VDR (gene 7421) (UniProt P11473). The experiment in a line: ATG_VDR_TRANS: Attagene TRANS-FACTORIAL HepG2 Assay for human Vitamin D Receptor (VDR) (AID 2283022; active means hit-call score of the fitted dose curve at least 0.9, where 1 is the maximum). The essentials:
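Transactivation by an exogenous VDR-Gal4 chimera in transiently transfected HepG2 cells was measured as reporter transcript level 24 hours after chemical treatment. RT-PCR products were analysed by capillary electrophoresis and fitted in the positive direction relative to DMSO.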

Experiment [4] can be described thus: BSK_3C_SRB: Viability Assessment in the BioMAP Diversity Plus: 3C Assay (AID 2283023).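 Further: fitted both ways against DMSO so a hit may be signal rise or drop.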 The note with it: primary human endothelial cells (HUVEC). Summed up:
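Cytotoxicity readout in parallel HUVEC 3C cultures: after 24 h compound exposure, cells fixed with 10% TCA, stained with 0.1% SRB and read at 560 nm. Gain or loss relative to DMSO fitted.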

Read-out in experiment [5]: Matrix Metallopeptidase 1 (MMP1), MMP1 (gene 4312)
The experiment in a line: BSK_BE3C_MMP1: BioMAP Diversity Plus: BE3C Assay for Matrix Metallopeptidase 1 (MMP1) Biomarker Activity (AID 2283024). The settings on record: primary human bronchial epithelial cells; actives raise or lower the signal. The essentials:
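ELISA read-out of MMP1 in human lung bronchial epithelial primary cultures, 24 h post-dose; bidirectional curve fit vs DMSO baseline, gain or loss of signal scored.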

Read-out in experiment [6]: Pselectin, SELP (gene 6403)
Put plainly: BSK_4H_Pselectin: BioMAP Diversity Plus: 4H Assay for Pselectin Biomarker Activity (AID 2283026). The settings on record: primary human endothelial cells (HUVEC); actives raise or lower the signal. The essentials: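 HUVEC, 24 h chemical exposure; P-selectin read by ELISA. Bidirectional curve fit vs DMSO baseline; gain or loss of signal scored.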

The nature of experiment [7]: BSK_4H_SRB: Viability Assessment in the BioMAP Diversity Plus: 4H Assay (AID 2283027).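 Further: cells exposed to compound for 24 h before staining.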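 On AC50: curves fitted both ways versus DMSO so AC50 may be loss or gain.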 The settings on record: primary human endothelial cells (HUVEC). Summed up:
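Cytotoxicity readout: sulforhodamine B (0.1%) staining of total protein after 10% TCA fixation, measured at 560 nm in human umbilical vein endothelium at 24 h. DMSO set the baseline; fitting was bidirectional.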

The nature of experiment [8]: BSK_BE3C_SRB: Viability Assessment in the BioMAP Diversity Plus: BE3C Assay (AID 2283028).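 Further: measured 24 h after chemical dosing.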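 On AC50: fitted both ways so AC50 may mark signal gain or loss versus DMSO.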 The note with it: primary human bronchial epithelial cells. The essentials:
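Cytotoxicity read-out: SRB (0.1%) staining of TCA-fixed (10%) human lung bronchial epithelial cells, absorbance 560 nm, 24 h post-dosing. Curves fitted both directions relative to DMSO.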

Read-out in experiment [9]: Thrombomodulin, THBD (gene 7056)
The experiment in a line: BSK_3C_Thrombomodulin: BioMAP Diversity Plus: 3C Assay for Thrombomodulin Biomarker Activity (AID 2283029). The settings on record: primary human endothelial cells (HUVEC); actives raise or lower the signal. Summed up:
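HUVEC, 3C conditions; compound 24 h; thrombomodulin by ELISA; bidirectional curve fit vs DMSO baseline; parallel SRB total-protein staining for cytotoxicity.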

Read-out in experiment [10]: Urokinase-type plasminogen activator receptor (uPAR), PLAUR (gene 5329)
The experiment in a line: BSK_4H_uPAR: BioMAP Diversity Plus: 4H Assay for Urokinase-type plasminogen activator receptor (uPAR) Biomarker Activity (AID 2283030). The settings on record: primary human endothelial cells (HUVEC); actives raise or lower the signal. Summed up:
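uPAR level read by ELISA on HUVEC cultures (BioMAP 4H) 24 h post-dosing, analyzed for gain or loss relative to DMSO. Parallel SRB staining assessed overt cytotoxicity.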

Read-out in experiment [11]: Vascular endothelial growth factor receptor 2 (Homo sapiens) (UniProt P35968)
The experiment in a line: BSK_4H_VEGFRII: BioMAP Diversity Plus: 4H Assay for Vascular endothelial growth factor receptor 2 (VEGFR2) Biomarker Activity (AID 2283031).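 On AC50: cell-surface VEGFR2 protein level quantified by ELISA.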 The note with it: primary human endothelial cells (HUVEC); actives raise or lower the signal. Summed up:
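Measured by ELISA after 24 h of compound treatment: VEGFR2 on primary human umbilical vein endothelial cells, fitted in both directions relative to DMSO. Parallel cultures received SRB staining (560 nm) for overt cytotoxicity.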

Read-out in experiment [12]: Human Leukocyte Antigen - DR isotype (HLADR), HLA-DRA (gene 3122)
The experiment in a line: BSK_BE3C_HLADR: BioMAP Diversity Plus: BE3C Assay for Human Leukocyte Antigen - DR isotype (HLADR) Biomarker Activity (AID 2283032). The settings on record: primary human bronchial epithelial cells; actives raise or lower the signal. The essentials:
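Primary human bronchial epithelial cells (BE3C); 24 h chemical exposure; HLA-DR by ELISA; bidirectional curve fit vs DMSO baseline.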

Read-out in experiment [13]: Vascular cell adhesion molecule 1 (VCAM1), VCAM1 (gene 7412)
Put plainly: BSK_4H_VCAM1: BioMAP Diversity Plus: 4H Assay for Vascular cell adhesion molecule 1 (VCAM1) Biomarker Activity (AID 2283033).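 On outcome: cell-surface VCAM-1 protein measured by ELISA.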 The settings on record: primary human endothelial cells (HUVEC); actives raise or lower the signal. The essentials:
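HUVEC, 24 h post-dose; VCAM-1 by ELISA. Bidirectional curve fit vs DMSO baseline. Parallel SRB total-protein stain (0.1% SRB after 10% TCA fixation, 560 nm) for cytotoxicity.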

Read-out in experiment [14]: Interferon-gamma inducible Protein 10 (IP10), CXCL10 (gene 3627)
Put plainly: BSK_BE3C_IP10: BioMAP Diversity Plus: BE3C Assay for Interferon-gamma inducible Protein 10 (IP10) Biomarker Activity (AID 2283034). The note with it: primary human bronchial epithelial cells; actives raise or lower the signal. Summed up:
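ELISA readout of IP-10 in BE3C system: primary human bronchial epithelial cells, 24 h post-dosing; bidirectional curve fit vs DMSO baseline.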

Read-out in experiment [15]: Monokine induced gamma interferon (MIG), CXCL9 (gene 4283)
The experiment in a line: BSK_BE3C_MIG: BioMAP Diversity Plus: BE3C Assay for Monokine induced gamma interferon (MIG) Biomarker Activity (AID 2283035).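 On outcome: MIG protein measured by ELISA in BE3C cultures after 24 h of dosing.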 The note with it: primary human bronchial epithelial cells; actives raise or lower the signal. Summed up: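 hu bronchial epithelial 1° cells, 24 h cpd; MIG by ELISA; bidirectional fit, DMSO = baseline.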

Read-out in experiment [16]: Plasminogen activator inhibitor-1 (PAI1), SERPINE1 (gene 5054)
The experiment in a line: BSK_BE3C_PAI1: BioMAP Diversity Plus: BE3C Assay for Plasminogen activator inhibitor-1 (PAI1) Biomarker Activity (AID 2283037). The settings on record: primary human bronchial epithelial cells; actives raise or lower the signal. The essentials:
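ELISA read-out of PAI-1 from human bronchial epithelial primary cells, 24 h post-dosing; bidirectional curve fit vs DMSO baseline, gain or loss of signal scored.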

Read-out in experiment [17]: urokinase plasminogen activator (uPA), PLAU (gene 5328)
Put plainly: BSK_BE3C_uPA: BioMAP Diversity Plus: BE3C Assay for urokinase plasminogen activator (uPA) Biomarker Activity (AID 2283038).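 On outcome: uPA protein level quantified by ELISA in cell cultures; uPA read one day after compound addition.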 The settings on record: primary human bronchial epithelial cells; actives raise or lower the signal. Summed up:
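ELISA for uPA on human primary bronchial epithelial cultures 24 h post-treatment, gain or loss against DMSO. Parallel SRB staining (0.1% after 10% TCA fixation, 560 nm) assessed overt cytotoxicity.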

Read-out in experiment [18]: Urokinase-type plasminogen activator receptor (uPAR), PLAUR (gene 5329)
The experiment in a line: BSK_BE3C_uPAR: BioMAP Diversity Plus: BE3C Assay for Urokinase-type plasminogen activator receptor (uPAR) Biomarker Activity (AID 2283039).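 On outcome: uPAR protein level measured by ELISA on the cells; cells exposed to compound for one day before measurement.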 The note with it: primary human bronchial epithelial cells; actives raise or lower the signal. The essentials:
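ELISA readout of uPAR on human lung primary bronchial epithelial cells, 24 h post-dosing. Bidirectional curve fit relative to DMSO vehicle baseline; gain or loss of signal both scored.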

Experiment [19] can be described thus: BSK_3C_Vis: BioMAP Diversity Plus: 3C Assay for Morphology Visualization (AID 2283025).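 Further: light microscopy image of cell morphology used as background control; fitted both ways so gain or loss versus DMSO counts.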 The settings on record: primary human endothelial cells (HUVEC). Summed up:
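HUVEC, 3C system; light microscopy of morphology at 24 h post-dose. Bidirectional fit vs DMSO baseline. Secondary readout, background-control function.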

Read-out in experiment [20]: Transforming growth factor beta 1 (TGFb1), TGFB1 (gene 7040)
The experiment in a line: BSK_BE3C_TGFb1: BioMAP Diversity Plus: BE3C Assay for Transforming growth factor beta 1 (TGFb1) Biomarker Activity (AID 2283036). The note with it: primary human bronchial epithelial cells; actives raise or lower the signal. Summed up:
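Read-out: ELISA for TGF-b1 in primary human bronchial epithelial cultures, 24 h post-dose. Bidirectional curve fitting vs DMSO control; gain or loss of signal both scored.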

Usually AC50 stands for the concentration giving half of the maximal activity seen.

Values joined by “and” are separate entries in the source; they are usually repeats but may differ in a detail not shown here. Equal values may be shown once. Inconclusive results are not listed. More than one record can exist for a structure, and the calls need not agree. Active and inactive are the calls of the source. How the source made its calls, unless noted: active means hit-call score of the fitted dose curve at least 0.9, where 1 is the maximum; inactive means score below 0.9.

Chain of human Vitamin D Receptor (VDR), VDR (gene 7421) (P11473 whole entry, looked up, the tested form may be a part): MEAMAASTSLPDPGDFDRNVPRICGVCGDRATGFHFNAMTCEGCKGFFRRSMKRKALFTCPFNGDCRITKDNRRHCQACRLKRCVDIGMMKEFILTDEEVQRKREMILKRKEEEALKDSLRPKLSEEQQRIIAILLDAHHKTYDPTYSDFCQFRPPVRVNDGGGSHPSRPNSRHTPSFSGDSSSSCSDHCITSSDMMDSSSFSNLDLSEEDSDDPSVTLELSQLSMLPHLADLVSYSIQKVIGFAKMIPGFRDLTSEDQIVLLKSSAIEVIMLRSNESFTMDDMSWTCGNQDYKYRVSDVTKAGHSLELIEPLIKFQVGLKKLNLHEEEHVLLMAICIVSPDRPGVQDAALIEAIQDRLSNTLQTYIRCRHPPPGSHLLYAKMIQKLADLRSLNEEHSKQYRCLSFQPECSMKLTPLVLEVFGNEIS

With `O=C(O)C(F)(F)C(F)(F)C(F)(F)OC(F)(F)F`, the result in experiment [1], in experiment [2], in [3], in [4], in [5] and in experiment [6] was inactive. The outcome in experiment [7], in experiment [8], in experiment [9], in [10], in experiment [11] and in experiment [12] was inactive. The outcome in experiment [13], in experiment [14], in [15], in experiment [16], in experiment [17] and in [18] was inactive. The figures for the AC50 in [5] and in experiment [9] were 37.3 µM (active) and 5.95 µM (active), respectively.

As to `CCN(CC)c1ccc(N=Nc2ccccc2)cc1`, the AC50 in experiment [1] is 20 µM (active); in experiment [4], 12.1 µM (active); in experiment [19] it was 8.8 µM (active); in experiment [6] it was 11.3 µM (active); in [7], 20 µM (active); in [11], 20 µM (active). For the same compound, the AC50 in experiment [13] was 16.9 µM (active); in experiment [14], 10.2 µM (active); in experiment [20], 20 µM (active); in [16], 29.3 µM (active). Besides, the outcome in experiment [2], in [3], in experiment [5], in [8], in experiment [9] and in [10] was inactive. Moreover, the outcome in experiment [12], in experiment [15], in experiment [17] and in experiment [18] was inactive.

Turning to `CNS(=O)(=O)C(F)(F)C(F)(F)C(F)(F)C(F)(F)C(F)(F)C(F)(F)C(F)(F)C(F)(F)F`, the outcome in [1], in experiment [2], in experiment [3], in [4], in experiment [5] and in [6] was inactive. For the same compound, the result in experiment [7], in experiment [8], in [9], in [10], in experiment [11] and in experiment [12] was inactive. Besides, the outcome in [13], in [14], in [15], in experiment [17] and in experiment [18] was inactive. For the same compound, the AC50 was 29.8 µM (active) in experiment [7]; 13.3 µM (active) in experiment [14]; 2.67 µM (active) and 1.97 µM (active) in experiment [16].

`CCN(CCO)S(=O)(=O)C(F)(F)C(F)(F)C(F)(F)C(F)(F)C(F)(F)C(F)(F)C(F)(F)C(F)(F)F`: the AC50 in experiment [1] was 13.7 µM (active); in [4] it was 27.6 µM (active) and 17.8 µM (active); in [5], 4.15 µM (active); in experiment [6], 19.1 µM (active); in experiment [7], 45.8 µM (active) and 40.1 µM (active); in experiment [8], 44.5 µM (active) and 37.2 µM (active). For the same compound, the AC50 in experiment [9] was 12.6 µM (active) and 21.8 µM (active); in experiment [12], 43.7 µM (active) and 27.7 µM (active); in experiment [13], 50.6 µM (active); in experiment [14], 35 µM (active) and 14.4 µM (active); in [15] it was 50.6 µM (active) and 43.2 µM (active); in experiment [16], 30 µM (active) and 15.4 µM (active). Also, the AC50 in [17] is 47.8 µM (active); in experiment [18], 46.4 µM (active) and 36.9 µM (active). Also, the result in experiment [1], in experiment [2], in [3], in experiment [5], in experiment [6] and in experiment [10] was inactive. The result in [11], in [13] and in [17] was inactive.

Take `O=S(=O)(O)CCC(F)(F)C(F)(F)C(F)(F)C(F)(F)F`: in [1], the AC50 is 30 µM (active). Further, the result in experiment [1], in [2], in [3], in experiment [4], in experiment [5] and in experiment [6] was inactive. Also, the result in experiment [7], in experiment [8], in experiment [9], in experiment [10], in experiment [11] and in [12] was inactive. In addition, the outcome in [13], in experiment [14], in [15], in experiment [16], in experiment [17] and in experiment [18] was inactive.

The record behind these values is PubChem BioAssay (EPA / NIEHS).
